Measurements from PubChem BioAssay (NCATS).
Results filed as inconclusive are left out. Calls of active or inactive are those of the source. Calls follow the shape of the dose curve; as a rule, active = well fitted inhibition curve with a large enough effect; inconclusive = small, poorly fitted or top-dose-only effect; inactive = flat fitted curve, though single readings scatter.

How the values were obtained:
Assay in all cases: Cytotoxic Profiling of Annotated Libraries Using Quantitative High-Throughput Screening (AID 1296008); also: nearly all actives have a fitted effect of over 60% in size
Conditions in all cases: Five cell lines viability, CellTiter-Glo ATP luminescence, 48-72 h; max response: stronger effect = lower value
CRL-7250 = normal cell line; test system: CRL-7250
In short: (§1)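 Compounds were pin-transferred onto cells and incubated 48 or 72 hr at 37 degree Celsius, 95% humidity. CellTiter-Glo was added, plates sat 10 min at room temperature, then ATP-coupled luminescence was imaged as the viability read-out.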

HEK293 = test system: HEK293
In short: as §1

HaCat = test system: HaCat
In short: as §1

KB-3-1 = test system: KB-3-1
In short: as §1

NIH3T3 = test system: NIH3T3
In short: as §1

Measured: max response
% is scaled to controls: 0 for no effect and ±100 for the full control effect.

COc1cc(/C=C/C(=O)OC[C@H]2O[C@@H](OC3CC(C)=C(C(=O)O)C(C)(C)C3)[C@H](O)[C@@H](O)[C@@H]2O)cc(OC)c1O (stereo not given in full)
inactive: CRL-7250 -3.13% | HEK293 -1.71% | HaCat | KB-3-1 | NIH3T3

COC(=O)C1=COC(OC2OC(CO)C(O)C(O)C2O)C2C(C)C(OC(=O)/C=C/c3ccc(O)cc3)C(O)C12 (stereo not given)
inactive: CRL-7250 0.486% | HEK293 -0.112% | HaCat | KB-3-1 1.09% | NIH3T3 -1.55%

COc1ccc(Oc2c(Cl)cnn(C3c4ccccc4-c4ccccc43)c2=O)cc1
inactive: CRL-7250 -3.95% | HEK293 -2.77% | HaCat | KB-3-1 -2.29% | NIH3T3

OC[C@@]1(O)CO[C@H](OC[C@H]2O[C@@H](OC(CCCCc3ccc(O)cc3)CCc3ccc(O)cc3)[C@H](O)[C@@H](O)[C@@H]2O)[C@@H]1O (stereo not given in full)
inactive: CRL-7250 -9.7% | HEK293 -4.6% | HaCat | KB-3-1 9.32% | NIH3T3

COc1cc([C@H]2OC[C@](O)(Cc3ccc(O[C@@H]4O[C@H](CO)[C@@H](O)[C@H](O)[C@H]4O)c(OC)c3)[C@@H]2CO)ccc1O
inactive: CRL-7250 -8.35% | HEK293 1.25% | HaCat | KB-3-1 0.848% | NIH3T3

COc1cc(C)c(C(=O)NC2C(C)OC(OC3CCC(C)C4C3C=C(C)C3/C(C)=C\CC/C(C)=C/C5(C)C=C(C(=O)O)C(C)CC56OC(=O)/C(=C(\O)C34C)C6=O)C(O)C2(C)O)c(O)c1 (stereo not given)
inactive: CRL-7250 -0.565% | HEK293 -0.938% | HaCat | KB-3-1 -0.929% | NIH3T3

CC(O)C/C=C/C=C/C(=O)OC1C=C2COC(=O)C2(O)C2(C)CCCC(C)(C)C12 (stereo not given)
inactive: CRL-7250 | HEK293 -13.6% | HaCat | KB-3-1 5.12% | NIH3T3 -2.82%

CC1(CO)CC(O)C2(C)CCC3(C)C(=CCC4C5(C=O)CCC(OC6OC(C(=O)O)C(O)C(O)C6OC6OC(C(=O)O)C(O)C(O)C6O)C(C)(C)C5CCC43C)C2C1 (stereo not given)
inactive: CRL-7250 | HEK293 -10.9% | HaCat | KB-3-1 | NIH3T3

CC(C)C(O)(CO)CCO[C@@H]1O[C@H](CO[C@H]2OC[C@](O)(CO)[C@H]2O)[C@@H](O)[C@H](O)[C@H]1O (stereo not given in full)
inactive: CRL-7250 2.62% | HEK293 -11.4% | HaCat -9.77% | KB-3-1 4.64% | NIH3T3

CC1(C)CC[C@]2(C(=O)O[C@@H]3O[C@H](CO[C@@H]4O[C@H](CO)[C@@H](O)[C@H](O)[C@H]4O)[C@@H](O)[C@H](O[C@@H]4O[C@H](CO)[C@@H](O)[C@H](O)[C@H]4O)[C@H]3O)[C@H](O)C[C@]3(C)C(=CCC4[C@@]5(C)CC[C@H](O[C@@H]6OC[C@@H](O)[C@H](O)[C@H]6O)[C@@](C)(C(=O)O)C5CC[C@]43C)[C@@H]2C1 (stereo not given in full)
inactive: CRL-7250 -2.05% | HEK293 -13.5% | HaCat -5.99% | KB-3-1 2.29% | NIH3T3

CCCO[C@@H]1O[C@H](CO)[C@@H](O)[C@H](O)[C@H]1O[C@@H]1OC[C@@H](O)[C@H](O)[C@H]1O
inactive: CRL-7250 1.31% | HEK293 -4.21% | HaCat | KB-3-1 9.26% | NIH3T3 -1.11%

CCOc1ccc(-c2nn3ncccc3c2-c2ccc(S(C)(=O)=O)cc2)cc1
inactive: CRL-7250 -7.67% | HEK293 -11.9% | HaCat | KB-3-1 2.36% | NIH3T3 3.39%

O=C(/C=C/c1ccc(O)cc1)O[C@@H]1C[C@@](O)(C(=O)O)C[C@@H](O)[C@@H]1O
inactive: CRL-7250 -19.8% | HEK293 -2.92% | HaCat -16.3% | KB-3-1 5.75% | NIH3T3

CC(=O)O[C@@H]1C(=O)C(C)=C(CCC(C)CC(=O)O)[C@@]2(C)CCCC(C)(C)C12 (stereo not given in full)
inactive: CRL-7250 | HEK293 0.534% | HaCat -6.8% | KB-3-1 -5.14% | NIH3T3

COC(=O)C1=CO[C@@H](O[C@@H]2O[C@H](CO)[C@@H](O)[C@H](O)[C@H]2O)[C@H]2[C@@H]1[C@H](O)C[C@]2(C)O
inactive: CRL-7250 | HEK293 -1.47% | HaCat | KB-3-1 | NIH3T3 -11.4%

COc1cccc(C(=O)NCCNc2nc3cc(C)cc(C)c3cc2C#N)c1
inactive: CRL-7250 -1.46% | HEK293 -19% | HaCat | KB-3-1 5.87% | NIH3T3 -4.31%

NC1=NC2(c3cc(NC(=O)c4ccc(F)cn4)ccc3F)COCC2CS1 (stereo not given)
inactive: CRL-7250 3.35% | HEK293 -14.7% | HaCat | KB-3-1 -4.81% | NIH3T3 -8.12%

C=C(C)C(O)COc1ccc(CC(=O)O)cc1 (stereo not given)
inactive: CRL-7250 -8.29% | HEK293 2.49% | HaCat -1.96% | KB-3-1 | NIH3T3

O=C(O[C@@H]1O[C@H](CO)[C@@H](O)[C@H](O)[C@H]1O)c1ccccc1
inactive: CRL-7250 | HEK293 | HaCat 4.66% | KB-3-1 | NIH3T3 4.36%

NC(=O)[C@@H]1CC[C@H](c2ccc(OCc3ccccc3F)cc2)N1
inactive: CRL-7250 -6.02% | HEK293 2.17% | HaCat | KB-3-1 -8.37% | NIH3T3

O=C(O)[C@H](Cc1ccccc1)Oc1ccc(-c2ccccc2)cc1
inactive: CRL-7250 -13.4% | HEK293 4.06% | HaCat -11.4% | KB-3-1 | NIH3T3
